Reference: PubChem BioAssay
Values joined by “and” are separate entries in the source; they are usually repeats but may differ in a detail not shown here. Equal values may be shown once. Records with an inconclusive call do not appear. For some assays here: Entries with a potency or affinity are not part of this list. Active and inactive are the calls of the source. Unless noted, the rule behind the calls is not given here.

Tests used:
[1] = circadian clock period modulators, cell-based, LOPAC library, luminescence reporter (AID 2774); details: circadian reporter cells, at 7 µM, actives lie on both sides;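 note: values are relative to mean of DMSO wells on each plate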
[2] = test system: Hepatitis C virus NS3 helicase; assay: HCV NS3 helicase inhibitors, primary screen, biochemical, fluorescence polarization, LOPAC1280 library (AID 687035; in the data active = inhibition above about 37%); details: Purified HCV NS3 helicase, Cy5-dT15 ssDNA binding fluorescence polarization; stronger effect = higher value; concentration not given here
[3] = Cy5 fluorescence quenching or enhancement artefacts, artefact control for HCV NS3 helicase inhibitor project, biochemical, LOPAC1280 (AID 687037); details: Cy5-DNA-NS3h complex fluorescence interference counterscreen
[4] = differential killing of epithelial or mesenchymal cells, primary screen, imaging, PC-3E GFP, TEM4-18 mCherry, co-culture (AID 1345086;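 active = compounds killing one labelled cell type while sparing the other, by normalised counts and ratio limits, not self-fluorescent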;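 for all read-outs here: cells exposed to compound for 72 h before imaging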;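 for red/green cell ratio (normalised): normalised mesenchymal count divided by normalised epithelial count so high means epithelial killing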); details: imaging cell counts, at 1 µM; for red/green cell ratio (normalised): actives lie on both sides, counts scaled to control wells, 1 = unselective
[5] = sensitizers of A549 cells to miR-34 induction, primary screen, imaging, A549 dox-inducible miR-34, nuclei and caspase counts (AID 1347080;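 active = compounds whose cell count with miR-34 switched on is under 0.7 times the count with it off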); details: A549 miR-34 inducible, Hoechst nuclei count, 48 h
[6] = phospholipid biosynthesis inhibitors in animal cells, primary screen, cell-based, LOPAC library, screen 4 (AID 1347384); details: phospholipid biosynthesis inhibition screen, at 10 µM
[7] = viability rescue of complex I mutant cybrids, primary screen, cell-based, galactose medium, ATP luminescence (AID 1645843;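 active = z-score of at least 1.8 in each of two replicates, scored against plate mean and spread of sample wells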;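 note: positive z means more ATP and so rescue of galactose-driven cybrid death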); details: complex I mutant cybrid cells, 72 h, stronger effect = higher value
[8] = liver-stage malaria parasite growth inhibition, primary screen, cell-based, HepG2, luciferase luminescence, HepG2 viability (AID 624349; in the data active = parasite load remaining mostly below about 12%, no sharp cut-off; inactive = mostly above about 10%;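 note: 100% = mean of DMSO negative control wells on the same plate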); details: P. berghei liver stage in HepG2, luciferase luminescence, concentration not given here; parasite load remaining: stronger effect = lower value; viability: measured here: HepG2 viability without parasites
[9] = survival rescue of mitochondrial mutant cells in low glucose, primary screen, MELAS cybrids, Rieske KO mouse fibroblasts, CellTiter-Glo (AID 1508586;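 active = mean z-score across replicates of 1.96 or higher in either the MELAS or the Rieske mutant cell line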;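 note: z relative to plate mean and SD of compound and empty wells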)
[10] = target: NAD(+) hydrolase SARM1 (Homo sapiens) (UniProt Q6SZW1); assay: SARM1 TIR NADase inhibitors, cell lysate, NAD-Glo luminescence (AID 1508614;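 active = compound whose remaining NAD level is above about 45 nM, limit read from the data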;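 note: higher remaining NAD means stronger inhibition of SARM1 NADase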); details: SAM-TIR HEK293T lysate NADase, at 1 µM, stronger effect = higher value
NAD(+) hydrolase SARM1 (Homo sapiens), sequence (Q6SZW1 whole entry, looked up, the tested form may be a part): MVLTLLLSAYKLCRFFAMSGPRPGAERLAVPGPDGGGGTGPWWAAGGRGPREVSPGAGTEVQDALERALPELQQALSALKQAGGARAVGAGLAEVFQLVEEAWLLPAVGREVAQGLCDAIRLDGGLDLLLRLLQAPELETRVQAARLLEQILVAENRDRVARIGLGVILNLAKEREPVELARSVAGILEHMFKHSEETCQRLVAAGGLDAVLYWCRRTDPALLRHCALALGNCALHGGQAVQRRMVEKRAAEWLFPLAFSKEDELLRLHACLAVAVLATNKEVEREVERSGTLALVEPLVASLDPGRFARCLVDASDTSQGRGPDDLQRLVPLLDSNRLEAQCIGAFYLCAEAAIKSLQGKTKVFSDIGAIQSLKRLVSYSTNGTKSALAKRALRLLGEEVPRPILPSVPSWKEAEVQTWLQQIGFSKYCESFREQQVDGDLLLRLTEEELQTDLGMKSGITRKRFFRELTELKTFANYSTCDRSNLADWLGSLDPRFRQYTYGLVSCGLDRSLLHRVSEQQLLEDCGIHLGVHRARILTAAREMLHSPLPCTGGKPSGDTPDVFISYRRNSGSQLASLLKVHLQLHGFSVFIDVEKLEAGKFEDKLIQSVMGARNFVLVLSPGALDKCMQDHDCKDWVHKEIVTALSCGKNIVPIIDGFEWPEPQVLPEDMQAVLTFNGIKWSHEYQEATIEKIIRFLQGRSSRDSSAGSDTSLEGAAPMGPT

[11] = target: Mitogen-activated protein kinase 7 (Homo sapiens) (UniProt Q13164); assay: ERK5 transactivation activators in reporter cells, primary screen, cell-based, HTS (AID 1508626;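 active = luciferase signal above three times the same-plate solvent-only control wells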;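 note: luciferase driven by Gal4-ERK5 fusion binding five Gal4 sites before minimal TATA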); details: HeLa Gal4-ERK5 transactivation, 18 h, at 5 µM, stronger effect = higher value
Mitogen-activated protein kinase 7 (Homo sapiens), sequence (Q13164 whole entry, looked up, the tested form may be a part): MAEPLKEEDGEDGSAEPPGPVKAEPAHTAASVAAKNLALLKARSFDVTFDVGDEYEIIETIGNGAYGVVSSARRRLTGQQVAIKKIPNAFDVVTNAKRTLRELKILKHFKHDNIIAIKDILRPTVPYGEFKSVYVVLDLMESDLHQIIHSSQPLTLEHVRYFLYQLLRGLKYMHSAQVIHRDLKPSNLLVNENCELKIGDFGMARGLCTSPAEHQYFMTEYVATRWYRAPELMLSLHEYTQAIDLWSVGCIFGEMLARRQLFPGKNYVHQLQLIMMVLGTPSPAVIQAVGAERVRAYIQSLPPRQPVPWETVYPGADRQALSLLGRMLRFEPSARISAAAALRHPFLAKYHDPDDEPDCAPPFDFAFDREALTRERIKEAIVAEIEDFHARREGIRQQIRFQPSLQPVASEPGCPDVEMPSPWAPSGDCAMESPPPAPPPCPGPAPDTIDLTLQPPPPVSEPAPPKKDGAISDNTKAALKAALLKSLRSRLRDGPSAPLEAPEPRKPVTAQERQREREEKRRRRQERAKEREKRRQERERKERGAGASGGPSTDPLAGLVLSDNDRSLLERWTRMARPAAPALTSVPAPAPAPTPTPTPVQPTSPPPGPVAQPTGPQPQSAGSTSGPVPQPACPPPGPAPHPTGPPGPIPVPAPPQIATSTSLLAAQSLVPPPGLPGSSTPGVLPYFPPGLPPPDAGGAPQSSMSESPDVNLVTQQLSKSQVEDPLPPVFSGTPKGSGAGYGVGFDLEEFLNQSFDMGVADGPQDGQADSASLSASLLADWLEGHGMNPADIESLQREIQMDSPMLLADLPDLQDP

[12] = polyglutamine-triggered caspase-3 activation inhibitors, cell-based (AID 1583); details: polyglutamine-induced caspase-3 activation, cell assay; stronger effect = higher value;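 tested at 10 µM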
[13] = suppressors of polyQ aggregation in yeast, 75Q-TubU reporter (AID 1593); details: Yeast 75Q polyglutamine aggregation reporter
[14] = rescue of polyQ-huntingtin neuronal dysfunction in worms, whole organism, C. elegans mechanosensory neurons, N-terminal huntingtin (AID 1599); details: touch response, stronger effect = higher value
[15] = inhibitors of mitochondrial cytochrome c release, biochemical, purified mitochondria (AID 1603); details: stronger effect = lower value;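 note: mouse liver mitochondria challenged with calcium chloride; signal normalized to the plate average as 100%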
[16] = inhibitors of polyQ protein aggregation (AID 1604); details: polyglutamine-induced protein aggregation inhibition assay; stronger effect = higher value; tested at 2.5 µM
[17] = protection against mutant huntingtin cytotoxicity, PC12 cells, LDH release (AID 1610); details: PC12 mutant huntingtin toxicity, final LDH at 4 uM, stronger effect = lower value
[18] = enhancers of glutamate uptake in motor neurons, MN-1 cell line (AID 1612); details: MN-1 motor neuron cells, stronger effect = higher value;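 note: tested at 1 µM final; 0% = mean of DMSO vehicle wells on each plate; positive means more glutamate uptake than control and negative means less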
[19] = reducers of polyQ inclusions in PC12 cells, cell-based, NGF-treated PC12, GFPQ80 (AID 1614); details: PC12 NGF-treated GFP-polyQ80 inclusion reduction;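 note: lower means fewer inclusions and 0 means no inclusions at all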
[20] = suppressors of polyglutamine aggregation in yeast, 75Q-TubH (AID 1616); details: S. cerevisiae 75Q-TubH polyglutamine aggregation suppression; stronger effect = higher value
[21] = measured here: epithelial PC-3E GFP cell survival
[22] = measured here: mesenchymal TEM4-18 mCherry cell survival
[23] = stronger effect = lower value, cell number ratio, induced over uninduced
[24] = measured here: relative caspase fold change +Dox/-Dox
[25] = measured here: total cells with miR-34 induction, stronger effect = lower value
[26] = measured here: total cells without miR-34 induction
[27] = MELAS cybrid survival, CellTiter-Glo 48 h, stronger effect = higher value
[28] = Rieske KO mouse fibroblast survival, CellTiter-Glo 72 h

With `CN1C2CCC1CC(OC(=O)c1c[nH]c3ccccc13)C2` (stereo not given) the period change [1] was 0.005 h (inactive), the inhibition [2] was 0% (inactive) and the fluorescence ratio (interference) [3] was 1 (inactive). The red/green cell ratio (normalised) [4] was 1.09 (inactive), the normalised cell number [4, 21] was 0.93 and the normalised cell number [4, 22] was 1.02. For the same compound, the fold change [5, 23] was 0.997 (inactive) and 0.976 (inactive) and 0.922 (inactive), the fold change [5, 24] was 1.28 and 0.664 and 2.09 and the cell count [5, 25] was 10100 and 8850 and 6980. The cell count [5, 26] was 10100 and 9070 and 7570, the outcome [6] was “inactive” and the z-score [7] was -0.34 (inactive) and 0.77 (inactive).
With `O=C(O)c1ccccc1` the parasite load remaining [8] was 29.9% (inactive), the viability [8] was 83.9% and the red/green cell ratio (normalised) [4] was 1.1 (inactive). The normalised cell number [4, 21] was 1.23, the normalised cell number [4, 22] was 1.35 and the fold change [5, 23] was 0.957 (inactive) and 0.932 (inactive). For the same compound, the fold change [5, 24] was 0.544 and 1.69, the cell count [5, 25] was 8250 and 11300 and the cell count [5, 26] was 8620 and 12100. The z-score [9, 27] was -0.248 (inactive), the z-score [9, 28] was -0.209 and the remaining NAD [10] was 10 nM (inactive). The luciferase signal [11] was 36 AU (inactive).
For `CSCC[C@H](NC(=O)[C@H](Cc1c[nH]c2ccccc12)NC(=O)[C@H](C)NC(=O)OC(C)(C)C)C(=O)N[C@@H](CC(=O)O)C(=O)N[C@@H](Cc1ccccc1)C(N)=O`, the red/green cell ratio (normalised) [4] was 0.98 (inactive), the normalised cell number [4, 21] was 1.15 and the normalised cell number [4, 22] was 1.13. For the same compound, the fold change [5, 23] was 0.979 (inactive), the fold change [5, 24] was 0.82 and the cell count [5, 25] was 9410. For the same compound, the cell count [5, 26] was 9610.
In the case of `O=C(O)C1=CC(=C(c2ccc(O)c(C(=O)O)c2)c2ccc(O)c(C(=O)O)c2)C=CC1=O`, the period change [1] is reported as -0.145 h (inactive), the inhibition [2] is reported as 96% (active) and the fluorescence ratio (interference) [3] is reported as 1 (inactive). The red/green cell ratio (normalised) [4] was 1.1 (inactive), the normalised cell number [4, 21] was 1.19 and the normalised cell number [4, 22] was 1.31. The fold change [5, 23] was 1.06 (inactive), the fold change [5, 24] was 1.49 and the cell count [5, 25] was 8760. For the same compound, the cell count [5, 26] was 8290, the outcome [6] was “inactive” and the luciferase signal [11] was 12 AU (inactive). For the same compound, the z-score [7] was 5.43 (active).
Compound `CCCCC[C@H](CC(=O)NO)C(=O)N[C@H](C(=O)N1CCC[C@H]1CO)C(C)C` has an inhibition [12] of -22.9%, a score [13] of 1.1 and a rescue above control [14] of 7.47. The cytochrome c release ratio [15] was 0.78, the inhibition of aggregation [16] was 14.3% and the normalised LDH release [17] was 1.19. For the same compound, the glutamate uptake change [18] was 9.77%, the inclusion score [19] was 2 and the aggregation suppression score [20] was 1.26. For the same compound, the period change [1] was -0.03 h (inactive), the inhibition [2] was 0% (inactive) and the fluorescence ratio (interference) [3] was 1.1 (inactive). The red/green cell ratio (normalised) [4] was 0.91 (inactive), the normalised cell number [4, 21] was 1.02 and the normalised cell number [4, 22] was 0.93. The fold change [5, 23] was 2.17 (inactive), the fold change [5, 24] was 1.05 and the cell count [5, 25] was 6800. The cell count [5, 26] was 3130, the outcome [6] was “inactive” and the luciferase signal [11] was 192 AU (inactive). The z-score [7] was 2.42 (inactive).
In the case of `O=[N+]([O-])O[C@@H]1CO[C@H]2[C@@H]1OC[C@@H]2O`, the parasite load remaining [8] is reported as 73.3% (inactive), the viability [8] is reported as 93.9% and the red/green cell ratio (normalised) [4] is reported as 1.19 (inactive). For the same compound, the normalised cell number [4, 21] was 1.15, the normalised cell number [4, 22] was 1.37 and the fold change [5, 23] was 0.933 (inactive). It also gave a fold change [5, 24] of 3.92, a cell count [5, 25] of 12300 and a cell count [5, 26] of 13200. The z-score [9, 27] was -0.228 (inactive), the z-score [9, 28] was 0.0347 and the remaining NAD [10] was 12 nM (inactive). For the same compound, the luciferase signal [11] was 52 AU (inactive).
